Compounds with a hit are over-represented: about 0.82% of the library has one in this group of screens.
RTF Ca sens act: cardiac RTF calcium sensitivity activators, primary screen, biochemical, IANBD-TnC fluorescence, EC20 calcium; IANBD-labeled TnC RTF fluorescence at EC20 calcium; 0% EC20 calcium, 100% full calcium; activation, % at 7.2 µM; 340,000 compounds, 0.24% hits; AID 493008, 2010;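 active means activation above the mean over all tested compounds plus 3 SD, cut at about 30% in these data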;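 further: rise in fluorescence read as greater calcium sensitivity of cardiac thin filaments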
Cardiac RTF inh: cardiac RTF calcium sensitivity inhibitors, primary screen, biochemical, IANBD-TnC fluorescence, EC70 calcium. AID 493244, 2011. 340,000 compounds, 0.12% hits. inhibition, % at 7.15 µM. IANBD-labeled cardiac RTF, Ca2+ fluorescence. Troponin I, cardiac muscle (Homo sapiens) + Troponin T, cardiac muscle (Homo sapiens) + …;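 active means inhibition above the mean inhibition of all tested compounds plus 3 SD, cut at about 17% in these data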;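 further: assay run at fixed EC70 calcium of 1.6 mM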
eLon inh: inhibitors of E. coli Lon protease, primary screen, biochemical, fluorescence polarization; P0A9M0; purified E. coli Lon protease; inhibition, % at 7.94 µM; 360,000 compounds, 0.42% hits; in the data active means inhibition above about 13%, passing the limit was not always enough
Keap1 Nrf2 FP: Keap1-Nrf2 protein-protein interaction inhibitors, primary screen, biochemical, fluorescence polarization, single point | 340,000 compounds, 0.15% hits | inhibition, % at 9.4 µM | Keap1 Kelch-Nrf2 peptide fluorescence polarization, 1536-well | AID 504523, 2011; in the data active means inhibition above about 12%;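 further: human Keap1 Kelch domain with fluorescein labeled Nrf2 9mer peptide probe; higher means more block of Keap1 binding to Nrf2 peptide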
Target sequence (Q14145 whole entry, looked up, the tested form may be a part): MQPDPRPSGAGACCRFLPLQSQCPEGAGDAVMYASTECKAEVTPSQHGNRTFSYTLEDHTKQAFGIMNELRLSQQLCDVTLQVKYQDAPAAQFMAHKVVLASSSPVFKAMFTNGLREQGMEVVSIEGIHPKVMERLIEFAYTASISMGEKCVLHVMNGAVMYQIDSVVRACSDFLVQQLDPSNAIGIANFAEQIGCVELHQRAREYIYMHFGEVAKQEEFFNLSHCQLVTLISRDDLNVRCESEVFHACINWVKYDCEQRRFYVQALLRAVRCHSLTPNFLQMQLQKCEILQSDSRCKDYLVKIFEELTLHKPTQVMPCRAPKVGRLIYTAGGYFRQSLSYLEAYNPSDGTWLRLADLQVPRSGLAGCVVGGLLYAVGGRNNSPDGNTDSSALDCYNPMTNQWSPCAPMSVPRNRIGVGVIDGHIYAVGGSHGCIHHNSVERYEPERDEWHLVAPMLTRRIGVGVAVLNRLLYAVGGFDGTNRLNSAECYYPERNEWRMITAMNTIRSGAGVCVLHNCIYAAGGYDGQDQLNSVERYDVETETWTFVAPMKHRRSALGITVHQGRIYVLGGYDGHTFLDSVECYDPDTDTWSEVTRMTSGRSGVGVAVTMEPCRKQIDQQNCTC
C-LANA FP: inhibitors of KSHV C-LANA binding to DNA, primary screen, biochemical, fluorescence polarization, FAM-LBS DNA, MBP-C-LANA, single point | Kaposi's sarcoma herpesvirus LANA C-terminal domain (residues 932-1162) DNA binding | inhibition, % at 9 µM | 340,000 compounds, 0.078% hits;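 active means highest replicate inhibition at or above 60% at 9 µM, even if other replicates fall short; inactive means all replicates below 60% inhibition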
E coli Lon conf: E. coli Lon protease inhibitor retest, confirmation, biochemical, fluorescence polarization | purified E. coli Lon | 1,400 compounds, 31% hits | inhibition, % at 7.94 µM | shares compounds with eLon inh | AID 602230, 2012; in the data active means inhibition above about 16%
Large screens that a line does not name were inactive (follow-up assays come after a bar, where shown).

CCC(C)[C@H]1CNC(=O)C(=O)N1CC1CCCCC1 (stereo not given in full)	none (no result: RTF Ca sens act, Cardiac RTF inh, Keap1 Nrf2 FP, C-LANA FP)
CCOc1ccc(NC(=O)COC(=O)c2c[nH]c3ccccc23)cc1	none (no result: RTF Ca sens act, Cardiac RTF inh, Keap1 Nrf2 FP, C-LANA FP)
N#CC1(C#N)COC23CCCCC2C1(C#N)C(=N)O3 (stereo not given)	eLon inh 23, Keap1 Nrf2 FP 21 | E coli Lon conf inactive
O=C(COC(=O)c1nc(Cl)ccc1Cl)Nc1ncc(Cl)cc1Cl	eLon inh 77 | E coli Lon conf inactive
Cc1ccc(S(=O)(=O)N2CCC(=O)N([C@H](COCc3ccc(Cl)cc3)C(C)C)CC2)cc1	none (no result: RTF Ca sens act, Cardiac RTF inh, Keap1 Nrf2 FP, C-LANA FP)
CC(=O)Nc1c(NC(C)(C)C)c2ccccc2oc1=O	none
COc1ccc2[nH]c(C)c(CCN(Cc3cccs3)C(=S)Nc3cccc(F)c3)c2c1	eLon inh 27 | E coli Lon conf inactive
CCN(CC)c1ccc2nc3ccc(N)cc3[n+](-c3ccccc3)c2c1	eLon inh 170 | E coli Lon conf 124
Cc1ccc(C=Nc2cccnc2N)cc1	eLon inh active | E coli Lon conf inactive
O=C(COc1ccc(F)cc1Cl)Nc1ccc(N2CCOCC2)cc1N1CCOCC1	eLon inh 16 | E coli Lon conf inactive
COC(=O)[C@H](C)NC(=O)NCCC1=CCCCC1	eLon inh 24 | E coli Lon conf inactive
CCCOC(=O)C1C2C=CC(C2)C1C(=O)OCC(=O)c1ccccc1 (stereo not given)	eLon inh 25 | E coli Lon conf 87
COc1ccccc1-n1c(SCC(=O)N2CCc3ccccc32)nc2c(c1=O)SCC2	none
COCc1cccc(-c2csc(C(C)(O)c3ccccc3)n2)c1 (stereo not given)	none (no result: RTF Ca sens act, Cardiac RTF inh, Keap1 Nrf2 FP, C-LANA FP)
NC(=O)c1ncn([C@@H]2O[C@H](CNC(=O)[C@H](N)CSCc3ccccc3)[C@@H](O)[C@H]2O)n1	eLon inh 24 | E coli Lon conf inactive
CCN(CC)c1ccc(/C=N/NC(=O)c2cc3ccccc3[nH]2)cc1	eLon inh 16 | E coli Lon conf inactive
COCCn1nnnc1CN1CCN(c2cccc(C(F)(F)F)c2)CC1	none
COc1cc(OC)cc(C2=Cc3ccc(OC)cc3C(CC(C)=O)N2c2ccc(-c3cccs3)cc2)c1 (stereo not given)	none (no result: RTF Ca sens act, Cardiac RTF inh, Keap1 Nrf2 FP, C-LANA FP)
CC(C)Oc1ccc2ccccc2c1CNC[C@H]1O[C@@H](n2ccc(N)nc2=O)[C@H](O)[C@@H]1O	none (no result: RTF Ca sens act, Cardiac RTF inh, Keap1 Nrf2 FP, C-LANA FP)
CC12CCC(C(=O)NNC(=O)c3ccc(Br)cc3)(OC1=O)C2(C)C (stereo not given)	eLon inh 18 | E coli Lon conf inactive
CC(C)CCn1nnnc1CN1CCN(c2ccccc2)CC1	eLon inh 17 | E coli Lon conf inactive
COc1ccc(Cc2nc3ccc(C(=O)NCCc4ncccc4C)cc3o2)cc1OC	none (no result: RTF Ca sens act, Cardiac RTF inh, Keap1 Nrf2 FP, C-LANA FP)
O=C(NC(=S)NNS(=O)(=O)c1ccccc1)c1ccccc1[N+](=O)[O-]	eLon inh 23 | E coli Lon conf inactive
CN1/C(=C/C=C(/C#N)C(N)=O)C(C)(C)c2ccccc21	none
COc1cccc(/C=N/n2c(N)c(S(=O)(=O)c3cccs3)c3nc4ccccc4nc32)c1	none
COc1ccc(CCNC(=O)c2cc3ccc(Cl)cc3nc2N)cc1	none (no result: RTF Ca sens act, Cardiac RTF inh, Keap1 Nrf2 FP, C-LANA FP)
CCCCn1c(SCC(=O)c2ccc(O)c(O)c2)nc2ccsc2c1=O	none
O=[N+]([O-])c1ccc(Cc2ccc([N+](=O)[O-])cc2)cc1	none
COc1ccccc1N1CCN(C2CCCCC2NS(=O)(=O)c2ccc(Cl)cc2)CC1 (stereo not given)	eLon inh 25 | E coli Lon conf inactive
CCc1ccc(NC(=O)c2cc(C)no2)cc1	none
Cc1ccc(CNC(=O)C(OC(=O)c2cccs2)C(C)C)cc1 (stereo not given)	eLon inh 28 | E coli Lon conf inactive
Cc1cc(C)c(NC(=O)c2cnn(C)c2)c(C)c1	none
CC(=O)Nc1cc(-c2cccc(NS(C)(=O)=O)c2)cn2c(-c3cccc(C(F)(F)F)c3)cnc12	none (no result: RTF Ca sens act, Cardiac RTF inh, Keap1 Nrf2 FP, C-LANA FP)
COCCn1c(C)nc2oc3ccc(Br)cc3c(=O)c2c1=O	none
N#CC12COC3(CCCCC3C1(C#N)C#N)OC2=N (stereo not given)	eLon inh 46, Keap1 Nrf2 FP inconclusive | E coli Lon conf inactive
Oc1c(N=Nc2nn[nH]n2)ccc2ccccc12	eLon inh 48 (no result: RTF Ca sens act, Cardiac RTF inh, Keap1 Nrf2 FP, C-LANA FP) | E coli Lon conf 25
O=C(COC(=O)C1CC(O)CN1S(=O)(=O)c1ccc(Cl)cc1)c1cccc(Cl)c1 (stereo not given)	eLon inh 72 | E coli Lon conf inactive
Cc1ccc(C(=O)NCCN(C)C)c(C)c1	none
Cc1ccc(S(=O)(=O)c2cc3ccccc3oc2=O)cc1	none
Cn1c2ccccc2c2cc(/C=N/NC(=O)c3ccc(N)cc3)ccc21	eLon inh 20 | E coli Lon conf inactive
Cc1ccc(-c2nnn(CC(=O)N(c3ccc(F)cc3)C(C(=O)NC3CCCC3)c3ccncc3)n2)o1 (stereo not given)	eLon inh 18 | E coli Lon conf inactive
COc1ccc(S(=O)(=O)N(C)C[C@@H]2Oc3cc(Br)ccc3S(=O)(=O)N([C@H](C)CO)C[C@@H]2C)cc1	none (no result: RTF Ca sens act, Cardiac RTF inh, Keap1 Nrf2 FP, C-LANA FP)
CCOc1ccccc1NC(=O)C1CCCN1S(=O)(=O)c1ccc2c(c1)C(C)(C)C(=O)N2C (stereo not given)	none (no result: RTF Ca sens act, Cardiac RTF inh, Keap1 Nrf2 FP, C-LANA FP)
CC(=O)Oc1ccccc1Cn1c(C)c(C(=O)NCc2cccc([N+](=O)[O-])c2)sc1=O	none (no result: RTF Ca sens act, Cardiac RTF inh, Keap1 Nrf2 FP, C-LANA FP)
O=C(/C(=C/O)N=Nc1ccccc1)c1cccs1	eLon inh 22 | E coli Lon conf inactive
O=C(Cc1cccc2ccccc12)Nc1nc2ccccc2[nH]1	eLon inh 65 | E coli Lon conf inactive
COc1ccc(N2CCCC2)c(NC(=O)c2ccc([N+](=O)[O-])o2)c1	eLon inh 41.3 | E coli Lon conf inactive
O=[N+]([O-])c1ccc(Nc2nc(N3CCOCC3)nc(N3CCOCC3)n2)cc1	eLon inh 17 | E coli Lon conf inactive
O=C1c2ccc(-c3ccc4c(c3)C(=O)N(CCCO)C4=O)cc2C(=O)N1CCCO	none
CC(=O)Nc1cccc(-c2ccnc3c2CC(C)(C(=O)NCC2CC2)O3)c1 (stereo not given)	eLon inh 47 (no result: RTF Ca sens act, Cardiac RTF inh, Keap1 Nrf2 FP, C-LANA FP) | E coli Lon conf inactive
COc1ccc(/C=C2/SC(=S)N(Cc3ccccc3)C2=O)cc1O	none
Cc1cc(C)c(Cn2c(=O)n(CCCC(=O)NCc3ccco3)c(=O)c3ccccc32)c(C)c1	eLon inh 18 | E coli Lon conf inactive
CCN(CC)C(=O)c1cccc(-c2csc(C(C)(O)c3ccncc3)n2)c1 (stereo not given)	none (no result: RTF Ca sens act, Cardiac RTF inh, Keap1 Nrf2 FP, C-LANA FP)
O=C(Nc1ccccc1C(=O)N1CCN(Cc2ccccc2)CC1)c1ccc(F)cc1	eLon inh 22 | E coli Lon conf inactive
Cc1cccc(NC(=O)CSc2nnc(-c3ccco3)c(-c3ccco3)n2)c1C	eLon inh 89 | E coli Lon conf inactive

Source: PubChem (several laboratories)
